PubChem BioAssay (NCATS)
Records with an inconclusive call do not appear. Calls of active or inactive are those of the source. Calls come from the whole dose curve; as a rule, active = well fitted cell-killing curve with a large enough effect; inconclusive = small, poorly fitted or top-dose-only effect, or effect the other way; inactive = no such curve, though single readings can be large or run the other way.

Columns and labels:
[1] = Quantitative High-Throughput drug screen in 47 multiple myeloma cell lines against the NCATS MIPE library collection: L363_DSMZ cell viability assay (AID 1918984); conditions: L363 myeloma viability, CellTiter-Glo ATP luminescence, 48 h; viability (% of control): at 45.8 µM (top of the series); note: nearly all actives have a fitted effect of over 40% in size; note: potency is the fitted concentration of half-maximal effect
In short: (§1)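 Cells were exposed to library compounds for 48 hours, after which ATP was measured by CellTiter-Glo. Signal was taken as median relative luminescence units.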

[2] = Quantitative High-Throughput drug screen in 47 multiple myeloma cell lines against the NCATS MIPE library collection: XG6_PLB cell viability assay (AID 1919865); note: nearly all actives have a fitted effect of over 40% in size; note: potency is the fitted concentration of half-maximal effect
In short: as §1

[3] = Quantitative High-Throughput drug screen in 47 multiple myeloma cell lines against the NCATS MIPE library collection: XG1_PLB cell viability assay (AID 1919866); note: nearly all actives have a fitted effect of over 35% in size; note: potency is the fitted concentration of half-maximal effect
In short: as §1

[4] = Quantitative High-Throughput drug screen in 47 multiple myeloma cell lines against the NCATS MIPE library collection: PCM6_Riken cell viability assay (AID 1919870); note: nearly all actives have a fitted effect of over 30% in size; note: potency is the fitted concentration of half-maximal effect
In short: as §1

[5] = Quantitative High-Throughput drug screen in 47 multiple myeloma cell lines against the NCATS MIPE library collection: RPMI8226_ATCC cell viability assay (AID 1919871); note: nearly all actives have a fitted effect of over 30% in size; note: potency is the fitted concentration of half-maximal effect
In short: as §1

[6] = Quantitative High-Throughput drug screen in 47 multiple myeloma cell lines against the NCATS MIPE library collection: KMS28BM_JCRB cell viability assay (AID 1919874); note: nearly all actives have a fitted effect of over 35% in size
In short: as §1

[7] = Quantitative High-Throughput drug screen in 47 multiple myeloma cell lines against the NCATS MIPE library collection: KMS34_JCRB cell viability assay (AID 1918985); note: nearly all actives have a fitted effect of over 40% in size; note: potency is the fitted concentration of half-maximal effect
In short: as §1

[8] = Quantitative High-Throughput drug screen in 47 multiple myeloma cell lines against the NCATS MIPE library collection: OCIMY7_PLB cell viability assay (AID 1918987); conditions: OCI-MY7 myeloma viability, CellTiter-Glo ATP, 48 h; viability (% of DMSO): at 45.8 µM (top of the series); note: nearly all actives have a fitted effect of over 65% in size; note: potency is the fitted concentration of half-maximal effect
In short: as §1

[9] = Quantitative High-Throughput drug screen in 47 multiple myeloma cell lines against the NCATS MIPE library collection: OPM1_PLB cell viability assay (AID 1918989); note: nearly all actives have a fitted effect of over 40% in size; note: potency is the fitted concentration of half-maximal effect
In short: as §1

[10] = Quantitative High-Throughput drug screen in 47 multiple myeloma cell lines against the NCATS MIPE library collection: VP6_DJ cell viability assay (AID 1919867); note: nearly all actives have a fitted effect of over 40% in size; note: potency is the fitted concentration of half-maximal effect
In short: as §1

[11] = Quantitative High-Throughput drug screen in 47 multiple myeloma cell lines against the NCATS MIPE library collection: PE2_PLB cell viability assay (AID 1919869); note: nearly all actives have a fitted effect of over 35% in size; note: potency is the fitted concentration of half-maximal effect
In short: as §1

[12] = Quantitative High-Throughput drug screen in 47 multiple myeloma cell lines against the NCATS MIPE library collection: OPM2_DSMZ cell viability assay (AID 1919872); note: nearly all actives have a fitted effect of over 30% in size
In short: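 Myeloma cell lines, 500 cells per well, exposed to MIPE 4.0 library compounds for 48 h at 37C, 5% CO2. Viability from ATP by CellTiter-Glo luminescence; normalised to DMSO (100%) and media-only (0%) wells.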

[13] = Quantitative High-Throughput drug screen in 47 multiple myeloma cell lines against the NCATS MIPE library collection: U266_ATCC cell viability assay (AID 1919864); note: nearly all actives have a fitted effect of over 35% in size; note: potency is the fitted concentration of half-maximal effect
In short: as §1

[14] = Quantitative High-Throughput drug screen in 47 multiple myeloma cell lines against the NCATS MIPE library collection: OCIMY5_PLB cell viability assay (AID 1918988); note: nearly all actives have a fitted effect of over 65% in size; note: potency is the fitted concentration of half-maximal effect
In short: as §1

[15] = Quantitative High-Throughput drug screen in 47 multiple myeloma cell lines against the NCATS MIPE library collection: KMS11_JCRBsus cell viability assay (AID 1919873); note: nearly all actives have a fitted effect of over 50% in size; note: potency is the fitted concentration of half-maximal effect
In short: as §1

[16] = Quantitative High-Throughput drug screen in 47 multiple myeloma cell lines against the NCATS MIPE library collection: SKMM1_PLB cell viability assay (AID 1919863); conditions: SKMM1 myeloma viability, CellTiter-Glo ATP, 48 h; viability: hits give low values; note: nearly all actives have a fitted effect of over 35% in size; note: potency is the fitted concentration of half-maximal effect
In short: as §1

[17] = Quantitative High-Throughput drug screen in 47 multiple myeloma cell lines against the NCATS MIPE library collection: UTMC2_PLB cell viability assay (AID 1919868); conditions: CellTiter-Glo ATP luminescence, 48 h; viability (% of DMSO control): at 45.8 µM (top of the series); note: potency is the fitted concentration of half-maximal effect; nearly all actives have a fitted effect of over 55% in size
In short: as §1

CCCCC[C@H](O)C=C[C@H]1[C@H](O)CC(=O)[C@H]1CCCCCCC(=O)O
inactive: Potency [1] | Potency [2] | Potency [3] | Potency [4] | Potency [6]
active: Potency [5] 0.105 µM

Cc1ccccc1C(C(=O)NC1CCCCC1)N(C(=O)CNc1ccc(C#N)cc1)c1cccc(F)c1 (stereo unspecified)
active: Potency [5] 23.5 µM
inactive: Potency [7] | Potency [8] | Potency [9] | Potency [2] | Potency [3] | Potency [10] | Potency [11] | Potency [12]

Cc1csc(-c2nnc(Nc3ccc(Oc4ncccc4-c4ccnc(N)n4)cc3)c3ccccc23)c1
active: Potency [1] 20.9 µM | Potency [9] 18.7 µM | Potency [13] 23.5 µM | Potency [3] 0.469 µM

Cc1ccc(C2=Nc3ccc(Cl)cc3OC2)cc1
inactive: Potency [3] | Potency [11]
active: Potency [7] 6.62 µM | Potency [8] 1.32 µM | Potency [9] 10.5 µM | Potency [13] 9.35 µM | Potency [2] 7.43 µM | Potency [4] 7.43 µM

COc1cc2nccc(Oc3ccc(NC(=O)Nc4cc(C)on4)c(Cl)c3)c2cc1OC
active: Potency [7] 4.18 µM | Potency [14] 16.6 µM | Potency [9] 20.9 µM | Potency [13] 20.9 µM | Potency [2] 0.118 µM | Potency [3] 1.66 µM | Potency [15] 20.9 µM

Cc1ccc(C(=O)N(CCCN)[C@@H](c2oc3cc(Cl)ccc3c(=O)c2Cc2ccccc2)C(C)C)cc1
inactive: Potency [7] | Potency [14] | Potency [12] | Potency [15]
active: Potency [13] 20.9 µM | Potency [4] 9.35 µM

CCCCC(C)(C)[C@H](O)C=C[C@H]1[C@H](O)CC(=O)[C@H]1CC=CCCCC(=O)O
active: Potency [7] 5.9 µM | Potency [9] 18.7 µM | Potency [13] 13.2 µM | Potency [2] 23.5 µM | Potency [4] 26.4 µM | Potency [5] 8.33 µM
inactive: Potency [6]

O=C(O)C1=CC(O)C(O)[C@H](O)C1 (stereo partly specified)
inactive: Potency [7] | Potency [9] | viability [16] 118% | Potency [13] | Potency [2] | Potency [3] | Potency [11] | Potency [5] | Potency [12] | Potency [15] | Potency [6]

CC(C)(OCc1nn(Cc2ccccc2)c2ccccc12)C(=O)O
inactive: Potency [7] | Potency [11] | Potency [5] | Potency [12] | Potency [15] | Potency [6]

O=c1[nH]c(=O)n([C@H]2C[C@@H](O)[C@@H](CO)O2)cc1I
active: Potency [7] 2.09 µM | Potency [15] 2.09 µM
inactive: Potency [14] | Potency [9] | viability [16] 119% | Potency [2] | Potency [3] | Potency [10] | Potency [11] | Potency [6]

CN(CC=CC#CC(C)(C)C)Cc1cccc2ccccc12
inactive: Potency [7] | Potency [15] | Potency [6]

Cc1cnc(-c2cc(N3CCN(C(=O)CCS(C)(=O)=O)CC3)ncc2Cl)c(C)c1
inactive: Potency [7] | viability [16] 114% | Potency [13] | Potency [4] | Potency [5] | Potency [12]
active: Potency [14] 2.96 µM | Potency [2] 14.8 µM | Potency [3] 16.6 µM

NCc1c[nH]c(=S)n1[C@H]1CCc2c(F)cc(F)cc2C1
active: Potency [7] 20.9 µM | Potency [14] 9.35 µM | Potency [9] 18.7 µM | Potency [2] 18.7 µM | Potency [3] 9.35 µM | Potency [10] 3.32 µM | Potency [11] 16.6 µM | Potency [4] 2.96 µM | Potency [5] 26.4 µM | Potency [15] 20.9 µM

COc1ccc(C=CC(=O)Nc2ccccc2C(=O)O)cc1OC
inactive: Potency [7] | Potency [9] | Potency [4] | Potency [5] | Potency [12]
active: Potency [3] 6.62 µM | Potency [11] 14.8 µM

OCCn1cc(-c2ccc3c(c2)CCC3=NO)c(-c2ccncc2)n1
inactive: Potency [7] | Potency [9]
active: Potency [13] 23.5 µM | Potency [2] 13.2 µM | Potency [10] 16.6 µM | Potency [4] 20.9 µM

CCC[C@H](N[C@@H](C)C(=O)N1[C@@H]2CCCC[C@H]2C[C@H]1C(=O)O)C(=O)OCC
active: Potency [16] 18.7 µM | Potency [17] 1.32 µM | Potency [5] 9.35 µM
inactive: Potency [7] | Potency [9] | Potency [4] | Potency [15] | Potency [6]

CC1CCN(c2cc(N3CCN(C)CC3)ccc2NC(=O)c2cc(C#N)c[nH]2)CC1
inactive: Potency [9] | Potency [2] | Potency [11] | Potency [15] | Potency [6]
active: Potency [7] 20.9 µM | Potency [4] 7.43 µM

O=C(Nc1cccc(Cl)c1)Nc1ncc(CCNc2ncnc3ccsc23)s1
active: Potency [7] 6.62 µM | Potency [14] 0.833 µM | Potency [9] 6.62 µM | Potency [16] 3.32 µM | Potency [13] 16.6 µM | Potency [2] 4.18 µM | Potency [3] 1.32 µM | Potency [17] 0.372 µM | Potency [11] 4.18 µM | Potency [4] 5.26 µM | Potency [5] 5.9 µM | Potency [15] 11.8 µM
